Assay results: the supplement of paper PMC11732987, “Enantioselective OTUD7B fragment discovery through chemoproteomics screening and high-throughput optimisation” (Communications Chemistry, 2025)

Experiments:
Experiment in all cases: log2 ratio of Biotin-Ahx-Ub-VS probe labelling (fragment/DMSO); higher = less target engagement (more negative = stronger competition), active = hit call of the paper (q ≤ 0.05, log2 ratio ≤ -1)
Details in all cases: compound concentration: 200 uM; treatment time: 3 h
USP34 = USP34 (UniProt Q70CQ2)
Procedure, shortened: (§1)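 HEK293T lysate (495 µg per sample, in Tris/CHAPS/IGEPAL buffer with protease inhibitors) was exposed in triplicate for 3 h to fragment at 200 µM or to vehicle, then to Biotin-Ahx-Ub-VS at 0.5 µM final for 1 h. Labelled DUBs were enriched on NeutrAvidin, digested with LysC and trypsin, and analysed by diaPASEF LC-MS/MS. Spectronaut label-free quantities were normalised to the global median, and values are average log2 ratios of fragment over vehicle from an unpaired t-test. Only proteins with ≥2 unique peptides were used.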

USP36 = biological target: T1, USP36 (UniProt Q9P275)
T1 sequence (whole entry): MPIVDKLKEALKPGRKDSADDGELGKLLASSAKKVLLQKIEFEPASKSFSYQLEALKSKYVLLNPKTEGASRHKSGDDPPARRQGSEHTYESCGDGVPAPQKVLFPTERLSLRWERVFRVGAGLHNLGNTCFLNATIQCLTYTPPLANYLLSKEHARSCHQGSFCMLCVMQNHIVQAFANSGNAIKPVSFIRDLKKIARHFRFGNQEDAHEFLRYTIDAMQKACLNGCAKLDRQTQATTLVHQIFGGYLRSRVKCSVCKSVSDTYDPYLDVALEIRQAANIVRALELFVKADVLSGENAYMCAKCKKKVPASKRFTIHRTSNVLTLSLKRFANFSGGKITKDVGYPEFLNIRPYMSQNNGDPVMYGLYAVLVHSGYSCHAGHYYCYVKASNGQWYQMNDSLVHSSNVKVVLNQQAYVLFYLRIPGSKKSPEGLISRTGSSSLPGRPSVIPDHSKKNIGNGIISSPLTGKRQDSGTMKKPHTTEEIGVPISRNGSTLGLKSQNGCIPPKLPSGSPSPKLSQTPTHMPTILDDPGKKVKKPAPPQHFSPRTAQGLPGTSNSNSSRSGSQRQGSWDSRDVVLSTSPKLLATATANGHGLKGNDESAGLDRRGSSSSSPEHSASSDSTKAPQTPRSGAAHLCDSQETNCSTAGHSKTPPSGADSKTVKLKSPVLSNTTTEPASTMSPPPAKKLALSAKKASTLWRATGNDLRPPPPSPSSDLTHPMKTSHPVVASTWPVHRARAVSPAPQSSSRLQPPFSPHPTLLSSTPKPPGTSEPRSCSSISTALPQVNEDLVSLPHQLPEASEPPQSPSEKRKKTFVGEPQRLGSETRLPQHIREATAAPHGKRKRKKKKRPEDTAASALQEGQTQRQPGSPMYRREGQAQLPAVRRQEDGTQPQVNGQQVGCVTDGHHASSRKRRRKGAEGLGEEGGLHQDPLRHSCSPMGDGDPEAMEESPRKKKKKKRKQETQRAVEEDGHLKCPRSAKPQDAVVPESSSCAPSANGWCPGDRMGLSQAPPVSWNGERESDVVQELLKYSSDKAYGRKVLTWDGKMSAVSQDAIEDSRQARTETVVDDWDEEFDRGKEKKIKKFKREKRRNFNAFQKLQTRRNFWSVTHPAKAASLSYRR
Procedure, shortened: as §1

USP38 = biological target: T2, USP38 (UniProt Q8NB14)
T2 sequence (whole entry): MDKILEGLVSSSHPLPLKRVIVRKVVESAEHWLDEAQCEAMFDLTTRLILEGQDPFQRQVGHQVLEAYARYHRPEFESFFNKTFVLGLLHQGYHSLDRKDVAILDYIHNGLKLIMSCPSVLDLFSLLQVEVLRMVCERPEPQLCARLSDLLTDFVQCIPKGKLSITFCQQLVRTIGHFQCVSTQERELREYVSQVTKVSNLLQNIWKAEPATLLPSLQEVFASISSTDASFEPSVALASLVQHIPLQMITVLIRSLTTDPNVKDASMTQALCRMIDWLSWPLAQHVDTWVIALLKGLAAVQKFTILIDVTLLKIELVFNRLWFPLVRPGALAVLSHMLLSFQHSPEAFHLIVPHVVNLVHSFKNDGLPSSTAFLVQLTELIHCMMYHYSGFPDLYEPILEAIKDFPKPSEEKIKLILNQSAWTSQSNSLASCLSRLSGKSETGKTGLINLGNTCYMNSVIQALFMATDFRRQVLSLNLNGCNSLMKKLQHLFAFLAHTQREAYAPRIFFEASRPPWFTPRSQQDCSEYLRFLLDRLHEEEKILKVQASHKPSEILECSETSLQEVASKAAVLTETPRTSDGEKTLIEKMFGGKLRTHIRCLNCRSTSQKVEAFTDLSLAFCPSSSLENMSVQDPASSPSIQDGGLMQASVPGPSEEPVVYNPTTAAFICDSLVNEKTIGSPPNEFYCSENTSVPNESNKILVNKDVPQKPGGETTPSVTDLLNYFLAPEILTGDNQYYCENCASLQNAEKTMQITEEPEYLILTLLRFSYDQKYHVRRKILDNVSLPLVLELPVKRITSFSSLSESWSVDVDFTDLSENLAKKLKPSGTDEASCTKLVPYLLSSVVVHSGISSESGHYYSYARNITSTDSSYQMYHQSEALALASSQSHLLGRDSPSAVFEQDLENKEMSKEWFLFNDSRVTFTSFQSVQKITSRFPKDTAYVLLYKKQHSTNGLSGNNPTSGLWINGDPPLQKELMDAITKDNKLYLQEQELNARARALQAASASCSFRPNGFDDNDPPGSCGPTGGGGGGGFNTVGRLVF
Procedure, shortened: as §1

USP39 = biological target: T3, USP39 (UniProt Q53GS9)
T3 sequence (whole entry): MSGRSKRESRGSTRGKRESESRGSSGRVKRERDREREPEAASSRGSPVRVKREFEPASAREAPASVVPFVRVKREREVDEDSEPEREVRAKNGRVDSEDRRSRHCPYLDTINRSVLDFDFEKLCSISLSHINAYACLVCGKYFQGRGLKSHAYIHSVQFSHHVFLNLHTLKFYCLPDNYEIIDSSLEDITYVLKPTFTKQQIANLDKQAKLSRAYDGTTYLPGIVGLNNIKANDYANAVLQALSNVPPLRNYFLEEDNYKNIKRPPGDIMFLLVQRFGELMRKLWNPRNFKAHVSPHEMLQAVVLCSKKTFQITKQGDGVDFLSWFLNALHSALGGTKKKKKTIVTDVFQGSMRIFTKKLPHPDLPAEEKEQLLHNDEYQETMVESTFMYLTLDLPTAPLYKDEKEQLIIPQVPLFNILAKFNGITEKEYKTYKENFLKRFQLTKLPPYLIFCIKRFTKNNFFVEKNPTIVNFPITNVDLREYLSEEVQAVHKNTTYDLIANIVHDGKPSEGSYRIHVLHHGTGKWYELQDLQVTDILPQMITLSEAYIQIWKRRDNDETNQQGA
Procedure, shortened: as §1

USP4 = biological target: T4, USP4 (UniProt Q13107)
T4 sequence (whole entry): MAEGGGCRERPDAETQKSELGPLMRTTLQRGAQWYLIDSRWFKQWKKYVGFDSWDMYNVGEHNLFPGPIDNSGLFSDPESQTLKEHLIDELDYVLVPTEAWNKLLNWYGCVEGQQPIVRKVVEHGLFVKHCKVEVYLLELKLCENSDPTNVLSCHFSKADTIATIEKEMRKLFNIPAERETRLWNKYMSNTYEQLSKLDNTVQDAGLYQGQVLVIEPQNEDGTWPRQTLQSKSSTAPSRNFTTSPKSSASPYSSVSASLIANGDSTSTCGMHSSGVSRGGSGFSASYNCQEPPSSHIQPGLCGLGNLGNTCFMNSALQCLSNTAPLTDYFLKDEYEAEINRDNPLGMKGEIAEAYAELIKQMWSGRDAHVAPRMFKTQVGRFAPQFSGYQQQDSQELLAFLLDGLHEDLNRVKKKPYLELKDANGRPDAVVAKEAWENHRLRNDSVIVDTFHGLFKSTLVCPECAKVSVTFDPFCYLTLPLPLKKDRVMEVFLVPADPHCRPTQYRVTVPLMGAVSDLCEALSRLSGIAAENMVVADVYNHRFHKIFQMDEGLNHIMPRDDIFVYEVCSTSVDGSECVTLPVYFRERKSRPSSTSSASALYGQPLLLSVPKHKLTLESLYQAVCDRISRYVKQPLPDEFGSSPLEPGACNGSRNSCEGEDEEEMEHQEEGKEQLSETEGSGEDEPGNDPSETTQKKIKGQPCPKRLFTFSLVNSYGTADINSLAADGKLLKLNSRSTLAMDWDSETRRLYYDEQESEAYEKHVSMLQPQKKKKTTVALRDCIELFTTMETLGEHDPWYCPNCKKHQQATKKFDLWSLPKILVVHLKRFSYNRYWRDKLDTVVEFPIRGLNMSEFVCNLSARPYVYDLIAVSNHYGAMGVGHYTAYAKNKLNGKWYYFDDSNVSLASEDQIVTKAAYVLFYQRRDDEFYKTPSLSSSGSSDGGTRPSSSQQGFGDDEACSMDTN
Procedure, shortened: as §1

Measured: log2 ratio of Biotin-Ahx-Ub-VS probe labelling

Sequence of USP34 (Q70CQ2 whole entry, the tested form may be a part): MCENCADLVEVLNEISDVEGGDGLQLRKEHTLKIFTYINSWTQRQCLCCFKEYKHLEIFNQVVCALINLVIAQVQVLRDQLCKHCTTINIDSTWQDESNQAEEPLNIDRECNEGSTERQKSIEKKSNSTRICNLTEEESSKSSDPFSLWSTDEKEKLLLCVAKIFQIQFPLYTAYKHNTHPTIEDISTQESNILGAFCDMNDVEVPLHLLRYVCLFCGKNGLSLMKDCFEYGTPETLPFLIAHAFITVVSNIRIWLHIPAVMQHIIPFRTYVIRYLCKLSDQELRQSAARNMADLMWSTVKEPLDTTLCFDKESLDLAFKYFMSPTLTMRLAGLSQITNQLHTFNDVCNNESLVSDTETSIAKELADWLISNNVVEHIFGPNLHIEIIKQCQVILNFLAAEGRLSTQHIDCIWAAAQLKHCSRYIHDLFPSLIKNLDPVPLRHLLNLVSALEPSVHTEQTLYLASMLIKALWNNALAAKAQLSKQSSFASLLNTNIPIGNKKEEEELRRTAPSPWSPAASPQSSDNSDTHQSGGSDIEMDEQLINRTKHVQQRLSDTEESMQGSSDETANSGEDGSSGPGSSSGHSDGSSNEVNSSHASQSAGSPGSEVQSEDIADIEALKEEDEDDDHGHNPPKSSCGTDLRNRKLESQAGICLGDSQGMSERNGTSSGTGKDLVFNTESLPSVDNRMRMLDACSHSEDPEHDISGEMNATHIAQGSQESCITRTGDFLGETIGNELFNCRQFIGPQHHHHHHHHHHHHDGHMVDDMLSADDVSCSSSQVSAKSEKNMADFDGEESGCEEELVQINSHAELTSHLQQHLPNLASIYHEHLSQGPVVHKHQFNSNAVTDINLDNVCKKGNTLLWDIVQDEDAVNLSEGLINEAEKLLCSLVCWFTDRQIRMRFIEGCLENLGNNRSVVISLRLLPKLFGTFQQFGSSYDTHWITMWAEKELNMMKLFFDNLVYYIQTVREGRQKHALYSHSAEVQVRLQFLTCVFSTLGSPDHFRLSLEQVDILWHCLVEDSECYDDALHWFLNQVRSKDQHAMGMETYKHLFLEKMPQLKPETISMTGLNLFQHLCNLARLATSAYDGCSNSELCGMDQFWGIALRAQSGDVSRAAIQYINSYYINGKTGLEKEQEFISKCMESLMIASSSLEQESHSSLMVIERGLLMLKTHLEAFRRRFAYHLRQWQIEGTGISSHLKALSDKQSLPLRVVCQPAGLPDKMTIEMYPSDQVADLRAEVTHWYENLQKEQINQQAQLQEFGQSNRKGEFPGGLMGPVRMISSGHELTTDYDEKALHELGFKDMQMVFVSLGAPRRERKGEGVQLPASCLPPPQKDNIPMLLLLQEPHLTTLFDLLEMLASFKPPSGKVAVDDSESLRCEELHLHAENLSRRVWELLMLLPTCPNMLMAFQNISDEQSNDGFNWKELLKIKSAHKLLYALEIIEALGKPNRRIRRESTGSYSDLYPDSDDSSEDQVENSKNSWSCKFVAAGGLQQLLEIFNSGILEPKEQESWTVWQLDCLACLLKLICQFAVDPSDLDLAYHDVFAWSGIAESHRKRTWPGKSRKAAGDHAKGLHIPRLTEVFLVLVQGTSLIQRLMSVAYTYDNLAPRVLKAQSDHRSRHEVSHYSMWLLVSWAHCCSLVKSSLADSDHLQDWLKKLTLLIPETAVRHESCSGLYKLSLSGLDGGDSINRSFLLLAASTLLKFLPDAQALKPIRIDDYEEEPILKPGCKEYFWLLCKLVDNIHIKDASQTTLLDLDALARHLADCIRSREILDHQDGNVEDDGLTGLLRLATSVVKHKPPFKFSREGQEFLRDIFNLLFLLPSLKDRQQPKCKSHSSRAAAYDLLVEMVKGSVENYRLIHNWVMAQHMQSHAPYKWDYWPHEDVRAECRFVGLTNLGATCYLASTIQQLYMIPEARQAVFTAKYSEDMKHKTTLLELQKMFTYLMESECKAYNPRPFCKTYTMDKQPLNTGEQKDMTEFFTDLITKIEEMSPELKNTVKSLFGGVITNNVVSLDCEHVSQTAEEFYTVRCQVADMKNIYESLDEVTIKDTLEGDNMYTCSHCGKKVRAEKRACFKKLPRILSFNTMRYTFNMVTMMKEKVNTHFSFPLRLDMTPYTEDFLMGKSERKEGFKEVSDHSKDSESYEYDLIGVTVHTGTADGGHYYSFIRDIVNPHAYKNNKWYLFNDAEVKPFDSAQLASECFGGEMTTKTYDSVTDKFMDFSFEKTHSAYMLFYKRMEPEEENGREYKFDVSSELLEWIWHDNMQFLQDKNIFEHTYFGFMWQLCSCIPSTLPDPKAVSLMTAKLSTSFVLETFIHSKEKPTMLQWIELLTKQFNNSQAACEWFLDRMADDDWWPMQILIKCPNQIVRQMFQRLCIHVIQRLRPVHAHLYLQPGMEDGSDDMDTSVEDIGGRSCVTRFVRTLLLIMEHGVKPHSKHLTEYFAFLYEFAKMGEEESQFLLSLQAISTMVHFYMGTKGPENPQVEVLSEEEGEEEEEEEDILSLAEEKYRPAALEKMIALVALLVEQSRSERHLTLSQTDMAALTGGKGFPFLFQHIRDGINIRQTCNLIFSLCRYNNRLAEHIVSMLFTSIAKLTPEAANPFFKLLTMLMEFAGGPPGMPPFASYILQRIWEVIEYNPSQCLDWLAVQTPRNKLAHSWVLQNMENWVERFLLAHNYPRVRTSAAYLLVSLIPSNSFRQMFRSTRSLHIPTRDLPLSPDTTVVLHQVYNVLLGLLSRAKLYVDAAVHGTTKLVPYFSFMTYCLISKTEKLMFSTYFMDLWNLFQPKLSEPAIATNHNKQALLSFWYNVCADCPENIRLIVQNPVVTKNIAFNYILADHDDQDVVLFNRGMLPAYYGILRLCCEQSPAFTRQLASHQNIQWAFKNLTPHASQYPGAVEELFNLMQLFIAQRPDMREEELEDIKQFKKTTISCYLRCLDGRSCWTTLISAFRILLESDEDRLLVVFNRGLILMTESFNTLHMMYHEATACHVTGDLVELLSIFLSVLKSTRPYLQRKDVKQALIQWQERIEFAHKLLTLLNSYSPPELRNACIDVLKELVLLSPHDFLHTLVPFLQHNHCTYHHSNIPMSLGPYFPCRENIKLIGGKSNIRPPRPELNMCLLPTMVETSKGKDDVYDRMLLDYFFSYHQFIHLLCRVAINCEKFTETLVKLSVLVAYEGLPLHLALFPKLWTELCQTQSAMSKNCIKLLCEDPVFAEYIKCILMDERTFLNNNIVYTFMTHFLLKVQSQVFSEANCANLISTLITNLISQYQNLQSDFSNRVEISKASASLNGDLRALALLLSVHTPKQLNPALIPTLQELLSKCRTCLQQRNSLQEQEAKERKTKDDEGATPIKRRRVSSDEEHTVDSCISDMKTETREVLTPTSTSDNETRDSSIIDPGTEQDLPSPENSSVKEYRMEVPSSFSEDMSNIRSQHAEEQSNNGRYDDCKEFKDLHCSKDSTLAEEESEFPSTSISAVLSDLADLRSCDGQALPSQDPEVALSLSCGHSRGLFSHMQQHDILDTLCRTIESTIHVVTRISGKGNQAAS

Cc1cc(C2CCCN2C(=O)CCl)nn1C.Cl (stereo not given)
inactive: USP34 -0.179 | USP36 -0.0531 | USP38 -0.227 | USP39 -0.281 | USP4 -0.154
